An excerpt weighted towards active compounds, which were near 1.3% of everything screened.
EBNA-1 inh – EBNA-1 DNA-binding inhibitors, primary screen, biochemical, fluorescence polarization. inhibition, % at 14.8 µM. 300,000 compounds, 0.34% hits. AID 1950, 2009; in the data active = inhibition above about 28%
LYPLA1 inh – LYPLA1 inhibitors, primary screen, counter-screen for PME1 inhibitor project, biochemical, fluorescence polarization, FP-Rh probe ABPP; Acyl-protein thioesterase 1 (Homo sapiens), O75608; recombinant LYPLA1; inhibition, % at 5.9 µM; 320,000 compounds, 0.16% hits;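 active = inhibition above the mean of all tested compounds plus 3 SD, set per campaign, cut at about 14% in these data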;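 also: inhibitors block serine hydrolase probe labeling of LYPLA1 so polarization falls; 0% = enzyme with DMSO and 100% = wells lacking LYPLA1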
PREPL inhibitor – PREPL enzyme inhibitors, primary screen, biochemical, fluorescence polarization; inhibition, % at 5.96 µM; recombinant PREPL, fluorescence polarization activity-based probe; Prolyl endopeptidase-like (Homo sapiens), Q4J6C6; 320,000 compounds, 0.68% hits;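 also: 0% = enzyme with DMSO and 100% = wells lacking enzyme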
ZTA DNA inh – blocks Epstein-Barr virus ZTA, an EBNA-1 counter-screen. inhibition, % at 11 µM. AID 2234. ZTA-DNA binding, fluorescence polarization. 320,000 compounds, 0.15% hits. P03206; in the data active = inhibition above about 33%
LYPLA2 inh – LYPLA2 inhibitors, primary screen, counter-screen for PME1 inhibitor project, biochemical, fluorescence polarization, FP-Rh probe ABPP | Acyl-protein thioesterase 2 (Homo sapiens), O95372 | recombinant LYPLA2 | inhibition, % at 5.9 µM | 320,000 compounds, 0.38% hits;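 active = inhibition above the screen-wide mean plus 3 SD, limit set per campaign, cut at about 26% in these data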;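 also: 0% = LYPLA2 with DMSO and 100% = wells lacking LYPLA2 enzyme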
PREPL inh cf – human PREPL enzyme inhibitors, confirmation, biochemical, fluorescence polarization; shares compounds with PREPL inhibitor; AID 2803, 2010; 2,000 compounds, 67% hits; recombinant PREPL, fluorescence polarization activity probe; inhibition, % at 5.96 µM;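 also: 0% = protein with DMSO and 100% = wells lacking protein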
* = called active by the depositor; ! = a repeat was not active. Rule as the data show it, unless noted: active = inhibition above about 43%; inactive = the rest.

For CC1CCN(c2nc3c(c(=O)[nH]c(=O)n3C)n2Cc2ccccc2)CC1 the results were EBNA-1 inh 1, LYPLA1 inh 4, PREPL inhibitor 15, ZTA DNA inh -2 and LYPLA2 inh 0.
For COc1ccc(Nc2nc(-c3sc(N)nc3C)cs2)cc1 the results were EBNA-1 inh -11, LYPLA1 inh -6, PREPL inhibitor 50*, ZTA DNA inh -15, LYPLA2 inh -4 and PREPL inh cf 26.
Cc1cccc(OCC(=O)Nc2ccc(N3CCN(C(=O)c4ccco4)CC3)cc2)c1 was read as EBNA-1 inh 13, LYPLA1 inh 4, PREPL inhibitor 55*, ZTA DNA inh 4, LYPLA2 inh 11 and PREPL inh cf 50*.
`C[C@@H]1O[C@@H](Oc2c(-c3cc(O)c(O)c(O)c3)oc3cc(O)cc(O)c3c2=O)[C@H](O)[C@H](O)[C@H]1O` gave EBNA-1 inh -9, LYPLA1 inh -13, PREPL inhibitor 48*, ZTA DNA inh -18, LYPLA2 inh -27 and PREPL inh cf 20.
Screening Cn1nnnc1SCC(=O)Nc1ncc(Cl)cc1Cl returned EBNA-1 inh 5, LYPLA1 inh -2, PREPL inhibitor 0, ZTA DNA inh 1 and LYPLA2 inh 1.
For Nc1c(-c2ccc3c(c2)OCCO3)oc2ccccc2c1=O the results were EBNA-1 inh 0, LYPLA1 inh 1, PREPL inhibitor 7, ZTA DNA inh 1 and LYPLA2 inh 0.
CN1CCN(CCCNC(=O)c2ccc3c(c2)N(Cc2ccc(F)cc2)CCS3)CC1 was read as EBNA-1 inh -9, LYPLA1 inh -1, PREPL inhibitor 44*, ZTA DNA inh -5, LYPLA2 inh 5 and PREPL inh cf 36.
O=C(Nc1ccccc1N1CCCC1)c1cccc(-c2cc3ccccc3oc2=O)c1 was read as EBNA-1 inh -1, LYPLA1 inh -3, PREPL inhibitor 45*, ZTA DNA inh -3, LYPLA2 inh 1 and PREPL inh cf 32.
For CC1(C)NC(=O)N(CC(=O)OCC(=O)c2ccc(Cl)s2)C1=O the results were PREPL inhibitor 1.
For CCN(C(=O)CN1CCN(S(=O)(=O)c2cc(Cl)ccc2Cl)CC1)c1c(N)n(Cc2ccccc2)c(=O)[nH]c1=O the results were EBNA-1 inh 7, LYPLA1 inh -2, PREPL inhibitor 64*, ZTA DNA inh -7, LYPLA2 inh -5 and PREPL inh cf 61*.
For Nc1c(C(=O)O)ccc2c1C(=O)c1ccccc1C2=O the results were EBNA-1 inh 4, LYPLA1 inh 3, PREPL inhibitor -6, ZTA DNA inh -6 and LYPLA2 inh 4.
COc1ccccc1OCC(=O)Nc1c2c(nn1-c1ccccc1)CS(=O)(=O)C2 was read as EBNA-1 inh 21, LYPLA1 inh -3, PREPL inhibitor 6, ZTA DNA inh 2 and LYPLA2 inh -5.
For COc1ccc(CNC(=O)Cc2c(C(=O)O)[nH]c3ccccc23)c(OC)c1 the results were EBNA-1 inh -3, LYPLA1 inh 5, PREPL inhibitor 126*, ZTA DNA inh -1, LYPLA2 inh 3 and PREPL inh cf 3.
Cc1cccnc1NC(=O)CCc1c[nH]c2ccccc12 was read as EBNA-1 inh -14, LYPLA1 inh -2, PREPL inhibitor 46*, ZTA DNA inh -6, LYPLA2 inh 3 and PREPL inh cf 42.
`O=C(NCCc1c[nH]c2ccccc12)C(=O)NCC(c1cccnc1)N1CCN(c2ccccc2)CC1` (stereo not drawn) gave EBNA-1 inh 3, LYPLA1 inh -2, PREPL inhibitor 52*, ZTA DNA inh 6, LYPLA2 inh 2 and PREPL inh cf 46*.
`COc1cc(NC(=O)C2CC(c3ccc(Cl)cc3)=NO2)cc(OC)c1OC` (stereo not drawn) gave EBNA-1 inh 2, LYPLA1 inh -4, PREPL inhibitor 44*, ZTA DNA inh 4, LYPLA2 inh -3 and PREPL inh cf 38.
Cc1csc(NC(=O)COc2ccc3c(c2)CCC3)n1 was read as LYPLA1 inh -1, PREPL inhibitor 3, ZTA DNA inh -21 and LYPLA2 inh -1.
`CCN(CC)c1ccc(-n2cc3c(=O)n(C)c(=O)n(C)c3c2)cc1` gave EBNA-1 inh 0, LYPLA1 inh 1, PREPL inhibitor 49*, ZTA DNA inh -1, LYPLA2 inh 7 and PREPL inh cf 48*.
For O=C(COc1ccc(Br)cc1)NCCN1CCCC1 the results were EBNA-1 inh 5, LYPLA1 inh -1, PREPL inhibitor 1, ZTA DNA inh 5 and LYPLA2 inh 3.
Screening Cn1c(SCc2ccc(Br)cc2)nc2c(c1=O)SCC2 returned EBNA-1 inh -5, LYPLA1 inh -3, PREPL inhibitor 47*, ZTA DNA inh -7, LYPLA2 inh 19 and PREPL inh cf 42.
Screening CCOC(=O)c1c(C)nn(-c2ccc(NC(=O)CSCC(=O)O)cc2)c1C returned EBNA-1 inh -14, LYPLA1 inh -3, PREPL inhibitor -3, ZTA DNA inh 5 and LYPLA2 inh -1.
C=CCC[C@@H](Cc1ccc(F)cc1)C(=O)OC[C@H]1CCCN1C(=O)[C@@H](CC=C)CC(=O)N[C@H](CO)Cc1ccccc1 was read as PREPL inhibitor 36.
`CC(=O)NC12CC3CC(C1)CC(C(=O)N1CCN(S(=O)(=O)c4cccc(C(F)(F)F)c4)CC1)(C3)C2` gave EBNA-1 inh -6, LYPLA1 inh 3, PREPL inhibitor 13, ZTA DNA inh -32 and LYPLA2 inh 13.
`O=C(Nc1cccc(F)c1)C1CCCN(C(=O)c2ccc(Cl)cc2)C1` (stereo not drawn) gave LYPLA1 inh -5, PREPL inhibitor -43, ZTA DNA inh 2 and LYPLA2 inh -6.
`CC(C)Nc1nnc(SCC(=O)Nc2ccc3c(c2)C(=O)c2ccccc2C3=O)s1` gave EBNA-1 inh -5, LYPLA1 inh -7, PREPL inhibitor 44*, ZTA DNA inh -5, LYPLA2 inh 22 and PREPL inh cf 52*.
Nc1ccc(-c2c3ccc(=O)cc-3oc3cc(O)ccc23)cc1C(=O)O was read as EBNA-1 inh 2, LYPLA1 inh 8, PREPL inhibitor 8, ZTA DNA inh 8 and LYPLA2 inh 8.
O=C(CCCCCC(=O)N(CCO)CCO)N(CCO)CCO was read as EBNA-1 inh -6, LYPLA1 inh -3, PREPL inhibitor -6, ZTA DNA inh 3 and LYPLA2 inh -2.
For O=C(CCCN1C(=O)/C(=C\c2cccs2)SC1=S)Nc1ccc(O)cc1C(=O)O the results were EBNA-1 inh 9, LYPLA1 inh 3, PREPL inhibitor 24, ZTA DNA inh 9 and LYPLA2 inh -2.
`COc1ccc(C(=O)Nc2ccc(-c3ccc(C)o3)cc2)cc1S(=O)(=O)N1CCOCC1` gave EBNA-1 inh -3, LYPLA1 inh -1, PREPL inhibitor 63*, ZTA DNA inh 3, LYPLA2 inh 8 and PREPL inh cf 37.

From PubChem BioAssay
